# Measurements taken from PubChem BioAssay (NCATS).
# Where “and” joins values, the source holds several entries; their conditions need not be identical. Identical values can stand only once. Inconclusive results are not listed. A call without a number means that no potency is given here. Calls of active or inactive are those of the source. Unless noted, calls follow the shape of the dose curve; as a rule, active = well fitted cell-killing curve with a large enough effect; inconclusive = small, poorly fitted or top-dose-only effect; inactive = flat fitted curve, though single readings scatter.
# Assays:
# [1] = Cell Viability - LYMP2-025 (AID 976); also: series mostly up to about 92 µM
# Method in brief: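 Acute cytotoxicity is scored as a concentration-dependent fall in intracellular ATP, measured by luciferase luminescence, in human lymphoblastoid LYMP2-025 cells exposed to compound for 24 hours at 37 C. AC50 values come from standard Hill fits.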
# [2] = Cell Viability - LYMP2-002 (AID 977);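 also: series mostly up to about 92 µM; compound exposure lasted 24 h at 37 °C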
# Method in brief: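 In this qHTS viability screen, 2500 human lymphoblastoid cells per well receive compound for 24 hr at 37 C, and luciferase-based ATP luminescence gives the viability signal. Tetraoctylammonium bromide serves as positive control.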
# [3] = Cell Viability - LYMP2-008 (AID 980); also: nearly all actives have a fitted effect of over 60% in size
# Method in brief: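 Cells seeded at 2500/well and rested 5 hr at 37 C; compounds added over a concentration range and incubated 24 hr at 37 C; CellTiter-Glo added, 30 min at room temperature; luminescence read and AC50 fitted with Hill model.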
# [4] = Cell Viability - LYMP2-010 (AID 981); also: nearly all actives have a fitted effect of over 55% in size
# Method in brief: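 Steps: seed 2500 LYMP2-010 cells per well; incubate 5 hr at 37 C; add compound; incubate 24 hr at 37 C; add CellTiter-Glo, wait 30 min at room temperature; read luminescence. Concentration-response fitted to Hill equation for AC50.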
# [5] = Cell Viability - LYMP2-012 (AID 982);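 also: cellular ATP by luciferase luminescence where a drop means cytotoxicity; cells exposed to compound for one day before reading; nearly all actives have a fitted effect of over 55% in size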
# [6] = Cell Viability - LYMP2-014 (AID 983); also: series mostly up to about 92 µM; nearly all actives have a fitted effect of over 50% in size
# Method in brief: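 Cells are plated at 2500/well and left 5 hr at 37 C. Compounds are added across a concentration range and incubated 24 hr at 37 C in complete medium. CellTiter-Glo is added, and luminescence is read after 30 min at room temperature.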
# [7] = Cell Viability - LYMP2-016 (AID 984); also: nearly all actives have a fitted effect of over 55% in size
# Method in brief: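 Human lymphoblastoid cells (LYMP2-016), 2500/well in complete medium, preincubated 5 hr at 37 C, then compound-treated 24 hr at 37 C. Intracellular ATP read by CellTiter-Glo luminescence after 30 min at room temperature; AC50 from Hill-equation concentration-response fits.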
# [8] = Cell Viability - LYMP2-018 (AID 985);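 also: compound exposure lasted 24 hr at 37 °C; nearly all actives have a fitted effect of over 50% in size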
# Method in brief: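 Seed 2500 lymphoblastoid cells per well, incubate 5 hr at 37 C, add compound and incubate 24 hr at 37 C, add CellTiter-Glo, wait 30 min at room temperature, then read luminescence.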
# [9] = Cell Viability - LYMP2-020 (AID 986); also: series mostly up to about 92 µM; nearly all actives have a fitted effect of over 55% in size
# Method in brief: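 Seed 2500 cells per well and incubate 5 hr at 37 C. Add compounds at a concentration series and incubate 24 hr at 37 C. Add CellTiter-Glo, wait 30 min at RT, read luminescence, and fit a Hill curve for AC50.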
# [10] = Cell Viability - LYMP2-022 (AID 987); also: nearly all actives have a fitted effect of over 55% in size
# Method in brief: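 Cells were seeded at 2500 per well, rested 5 hr at 37 C, and treated with titrated compounds for 24 hr at 37 C. Cellular ATP was then quantified by luciferase luminescence, and AC50 values were derived from Hill-modelled concentration-response curves.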
# [11] = Cell Viability - LYMP2-024 (AID 988); also: nearly all actives have a fitted effect of over 60% in size
# Method in brief: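 qHTS cytotoxicity, human lymphoblastoid line, complete medium; 24 h cpd treatment, 37 C; CellTiter-Glo ATP luminescence readout; tetraoctylammonium bromide positive control; AC50 via Hill fit.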
# [12] = Cell Viability - LYMP2-026 (AID 989); also: nearly all actives have a fitted effect of over 50% in size
# Method in brief: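 Cells are seeded at 2500 per well and held 5 hr at 37 C. Compounds are added in concentration series for 24 hr, then CellTiter-Glo reagent is applied and luminescence read.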
# [13] = Cell Viability - LYMP1-002 - Assay at 24 hr (AID 993)
# Method in brief: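 Acute toxicity is measured as concentration-dependent loss of cellular ATP in a human lymphoblastoid line (Coriell LYMP1-002) after 24 h treatment in complete medium. ATP is quantified by luciferase luminescence and AC50 derived by Hill modelling.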
# [14] = Cell Viability - LYMP1-002 - Assay at 40 hr (AID 994); also: nearly all actives have a fitted effect of over 60% in size
# Method in brief: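 Cells are plated at 2500 per well and rested 5 hr at 37 C. Compounds are added and incubated 40 hr at 37 C. CellTiter-Glo reagent is added for 30 min at room temperature before luminescence is read.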
# [15] = qHTS Assay for Identification of Small Molecule Inducers of Hypoxia Response (AID 2120; active = well fitted curve in the direction sought with a large enough effect in the signal ratio, with a control signal flat, not every such curve was filed as active; the % refers to the signal ratio)
# Method in brief: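 Cell-based qHTS for reporter induction: hypoxia response element controlled beta-lactamase in ME-180 cells. Compounds incubated 17 h at 37 degrees C; activity from blue/green (460/530 nm) ratio, inducers ranked by AC50.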
# [16] = target: Glucocorticoid receptor (Homo sapiens) (UniProt P04150); test: qHTS assay for small molecule agonists of glucocorticoid receptor signaling (AID 588532; active = well fitted curve in the direction sought with a large enough effect in the signal ratio, with a control signal flat; the % refers to the signal ratio); details: HeLa MMTV-bla, beta-lactamase ratio, agonist, 18 h; stronger effect = higher value; percent of dexamethasone control, DMSO zero
# Sequence of Glucocorticoid receptor (Homo sapiens) (P04150 whole entry, looked up): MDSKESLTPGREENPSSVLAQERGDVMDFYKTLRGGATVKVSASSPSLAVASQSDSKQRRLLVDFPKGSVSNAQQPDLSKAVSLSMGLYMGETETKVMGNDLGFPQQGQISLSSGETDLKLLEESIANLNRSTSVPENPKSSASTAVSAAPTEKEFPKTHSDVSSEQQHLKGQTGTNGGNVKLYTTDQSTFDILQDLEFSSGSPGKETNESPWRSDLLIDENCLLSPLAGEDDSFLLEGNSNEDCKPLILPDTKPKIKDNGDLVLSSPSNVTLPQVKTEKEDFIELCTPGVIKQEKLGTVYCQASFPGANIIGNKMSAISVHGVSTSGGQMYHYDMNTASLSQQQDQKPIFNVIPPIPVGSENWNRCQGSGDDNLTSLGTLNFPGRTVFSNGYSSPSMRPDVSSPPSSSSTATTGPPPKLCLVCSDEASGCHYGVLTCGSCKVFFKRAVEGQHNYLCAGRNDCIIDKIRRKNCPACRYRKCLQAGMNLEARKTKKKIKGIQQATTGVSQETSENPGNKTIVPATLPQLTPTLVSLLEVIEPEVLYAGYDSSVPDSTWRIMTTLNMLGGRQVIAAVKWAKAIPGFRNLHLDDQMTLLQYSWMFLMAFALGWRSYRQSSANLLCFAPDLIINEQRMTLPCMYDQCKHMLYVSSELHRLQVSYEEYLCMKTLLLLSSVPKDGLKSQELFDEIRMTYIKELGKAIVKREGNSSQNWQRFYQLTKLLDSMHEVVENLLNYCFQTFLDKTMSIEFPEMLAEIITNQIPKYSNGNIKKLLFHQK
# Method in brief: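 MMTV-bla HeLa, beta-lactamase reporter; medium with 1% charcoal/dextran-stripped FBS; cpds up to 92 uM, 18 h, 37 C; CCF4 readout 460/530 nm; Hill fit → EC50, efficacy vs 0.1 uM dexamethasone = 100%.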
# [17] = target: Glucocorticoid receptor (Homo sapiens) (UniProt P04150); test: qHTS assay for small molecule antagonists of glucocorticoid receptor signaling (AID 588533; active = well fitted inhibition curve with a large enough effect in the signal ratio, with a control signal flat, not every such curve was filed as active; the % refers to the signal ratio;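 also: cells stimulated with 2 nM dexamethasone as agonist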)
# Method in brief: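 Antagonist-mode qHTS: compound titrations added to GRE-bla HeLa cells, then dexamethasone 2 nM final; 18 h, 37 C. CCF4 FRET fluorescence normalized to dexamethasone and DMSO; IC50 from Hill fit.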
# [18] = target: Peroxisome proliferator-activated receptor delta (Homo sapiens) (UniProt Q03181); test: qHTS assay for small molecule agonists of peroxisome proliferator-activated receptor delta signaling (AID 588534; calls by dose curve)
# Sequence of Peroxisome proliferator-activated receptor delta (Homo sapiens) (Q03181 whole entry, looked up): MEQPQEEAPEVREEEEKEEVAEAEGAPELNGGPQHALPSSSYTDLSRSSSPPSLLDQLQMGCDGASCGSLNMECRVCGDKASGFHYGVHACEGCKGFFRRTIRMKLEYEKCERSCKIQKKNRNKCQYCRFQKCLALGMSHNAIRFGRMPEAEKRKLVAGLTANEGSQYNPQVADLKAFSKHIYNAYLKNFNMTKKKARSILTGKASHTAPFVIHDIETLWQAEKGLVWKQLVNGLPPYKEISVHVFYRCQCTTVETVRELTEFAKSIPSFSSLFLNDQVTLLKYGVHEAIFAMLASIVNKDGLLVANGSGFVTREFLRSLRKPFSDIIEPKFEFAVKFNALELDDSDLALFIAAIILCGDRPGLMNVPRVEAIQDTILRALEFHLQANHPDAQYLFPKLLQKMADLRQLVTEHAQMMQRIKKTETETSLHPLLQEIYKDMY
# Method in brief: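 Agonist-mode qHTS; reporter cells, 5 hrs 37 C pre-incubation; compound titration, 18 hrs 37 C; CCF4 dye, 2 hrs RT; fluorescence read. EC50/efficacy via Hill fit.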
# [19] = qHTS assay for small molecule antagonists of peroxisome proliferator-activated receptor delta signaling (AID 588535; active = well fitted inhibition curve with a large enough effect in the signal ratio, with a control signal flat, not every such curve was filed as active; the % refers to the signal ratio;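 as to max response: cells co-treated with a PPAR-delta agonist as stimulator during compound exposure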); details: HEK293T PPARd-UAS-bla, beta-lactamase FRET ratio, 18 h; 460 nm channel
# Method in brief: (§1)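 Inhibition of PPAR-delta response element-driven beta-lactamase expression is measured in HEK293T cells exposed to a compound titration series for 18 hrs at 37 C. Half-maximal inhibition comes from Hill equation fitting.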
# [20] = target: Peroxisome proliferator-activated receptor delta (Homo sapiens) (UniProt Q03181); test: as above
# Method in brief: as §1
# [21] = target: Vitamin D3 receptor (Homo sapiens) (UniProt P11473); test: qHTS assay for small molecule antagonists of vitamin D receptor signaling (AID 588541; calls by dose curve;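 also: receptor activated by calcitriol during compound treatment; series mostly up to about 77 µM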)
# Sequence of Vitamin D3 receptor (Homo sapiens) (P11473 whole entry, looked up): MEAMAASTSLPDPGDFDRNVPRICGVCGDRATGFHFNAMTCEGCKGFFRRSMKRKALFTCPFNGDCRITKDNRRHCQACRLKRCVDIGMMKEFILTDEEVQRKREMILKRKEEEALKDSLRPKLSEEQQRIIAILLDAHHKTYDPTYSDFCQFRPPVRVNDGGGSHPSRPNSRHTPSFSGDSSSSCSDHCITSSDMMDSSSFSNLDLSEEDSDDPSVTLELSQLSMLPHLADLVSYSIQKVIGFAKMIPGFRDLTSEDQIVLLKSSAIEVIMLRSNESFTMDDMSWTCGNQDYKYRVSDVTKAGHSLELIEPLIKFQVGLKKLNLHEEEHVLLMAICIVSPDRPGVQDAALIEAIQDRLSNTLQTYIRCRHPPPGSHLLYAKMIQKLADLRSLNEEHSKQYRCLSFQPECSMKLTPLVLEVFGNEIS
# Method in brief: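 VDR-UAS-bla HEK293T cells (2000/well, 2% charcoal-stripped FBS) were treated with titrated compounds plus 1-alpha,25-dihydroxyvitamin D3 (50 nM or 3 nM final) for 16 h at 37 C. CCF4 beta-lactamase fluorescence was read; Hill fits gave IC50.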
# [22] = target: Vitamin D3 receptor (Homo sapiens) (UniProt P11473); test: qHTS assay for small molecule agonists of vitamin D receptor signaling (AID 588543; calls by dose curve)
# Method in brief: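 GeneBLAzer VDR-UAS-bla HEK293T cells in 2% charcoal-stripped FBS medium were dosed with compound titrations for 16 h at 37 °C; CCF4 β-lactamase readout (405 nm ex, 460/530 nm em). EC50 and efficacy from Hill fits, normalized to 50 nM calcitriol (100%) and DMSO (0%).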
# [23] = qHTS assay for small molecule agonists of retinoid X receptor alpha signaling (AID 588544); details: HEK293T RXRa-UAS-bla, beta-lactamase reporter, 18 h; 530 nm emission
compound,measurement,setting,value
CCOc1cc(C=O)ccc1O,outcome,[1],inactive
same,outcome,[2],inactive
same,outcome,[3],inactive
same,Potency,[4],inactive
same,outcome,[5],inactive
same,outcome,[6],inactive
same,outcome,[7],inactive
same,outcome,[8],inactive
same,outcome,[9],inactive
same,outcome,[10],inactive
same,outcome,[11],inactive
same,outcome,[12],inactive
same,outcome,[13],inactive
same,Potency,[14],inactive
same,outcome,[15],inactive
same,activation,[16],0.229% (inactive) and -4.79% (inactive)
same,Potency,[17],inactive
same,Potency,[18],inactive
same,max response,[19],-4.7%
same,outcome,[20],inactive
same,outcome,[21],inactive
same,Potency,[22],inactive
same,max response,[23],11.5%
